Measured values reported in PubChem BioAssay (NCI).
This is part of a sample that, as a whole, favours compounds with a hit. Of some 83,000 tested, about 20% had one in any assay.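 48-hour exposure, single concentration, 96-well plates; percent growth endpoint where 0 means no net growth. Active: below 10.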 Calls of active or inactive are those of the source.

How the values were obtained:
Assay in all cases: NCI-60 one-dose screen, 48 h (100 = growth as untreated, 0 = no growth, -100 = all killed)
A498 renal = test system: A498 renal
CCRF-CEM leukemia = test system: CCRF-CEM leukemia
HCT-15 colon = test system: HCT-15 colon
HT29 colon = test system: HT29 colon
SNB-75 CNS = test system: SNB-75 CNS
SNB-19 CNS = test system: SNB-19 CNS
U251 CNS = test system: U251 CNS
PC-3 prostate = test system: PC-3 prostate
SK-MEL-5 melanoma = test system: SK-MEL-5 melanoma
UACC-62 melanoma = test system: UACC-62 melanoma
LOX IMVI melanoma = test system: LOX IMVI melanoma
SK-MEL-28 melanoma = test system: SK-MEL-28 melanoma
SK-MEL-2 melanoma = test system: SK-MEL-2 melanoma
EKVX NSCLC = settings: 10 µM unless noted
SN12C renal = test system: SN12C renal
UO-31 renal = test system: UO-31 renal
TK-10 renal = test system: TK-10 renal
ACHN renal = test system: ACHN renal
CAKI-1 renal = test system: CAKI-1 renal
MOLT-4 leukemia = settings: 10 µM unless noted

Measured: growth

CC/C(=C(/c1ccc(O)cc1)c1ccc(OCCN(C)C(=O)CCOCCNC(=O)Cc2ccc3c(c2)CN([C@@H]2CCC(=O)NC2=O)C3=O)cc1)c1ccccc1
active: CCRF-CEM leukemia; 1 µM 3.79%
inactive: A498 renal; 1 µM 127% | A498 renal; 10 µM 97.7% | CCRF-CEM leukemia; 10 µM 22.9%

N#C/C(=C/c1ccc(Cl)cc1)c1nnc(NC(=O)c2ccc(-n3c(=O)[nH]c4ccccc4c3=O)cc2)s1
inactive: HCT-15 colon; 10 µM unless noted 95.2% | HT29 colon; 10 µM unless noted 68.8% | SNB-75 CNS; 10 µM unless noted 53.3% | SNB-19 CNS; 10 µM unless noted 51.8% | U251 CNS; 10 µM unless noted 27.1% | PC-3 prostate; 10 µM unless noted 76.2% | SK-MEL-5 melanoma; 10 µM unless noted 27.7% | UACC-62 melanoma; 10 µM unless noted 67.2% | LOX IMVI melanoma; 10 µM unless noted 41.8% | SK-MEL-28 melanoma; 10 µM unless noted 74.9% | SK-MEL-2 melanoma; 10 µM unless noted 91.6% | EKVX NSCLC 86% | SN12C renal; 10 µM unless noted 61.1% | UO-31 renal; 10 µM unless noted 77.8% | TK-10 renal; 10 µM unless noted 114% | ACHN renal; 10 µM unless noted 84.3% | CAKI-1 renal; 10 µM unless noted 95.5% | A498 renal; 10 µM unless noted 116% | CCRF-CEM leukemia; 10 µM unless noted 97.9% | MOLT-4 leukemia 94.9%

Cc1ccc(C(C)C)cc1Oc1cccc(-c2c(-c3ccc(C(F)(F)F)cc3)ncn2C2CCNCC2)n1
active: HCT-15 colon; 10 µM unless noted -94.1% | HT29 colon; 10 µM unless noted -92.1% | SNB-75 CNS; 10 µM unless noted -94.1% | SNB-19 CNS; 10 µM unless noted -97.2% | U251 CNS; 10 µM unless noted -85.3% | PC-3 prostate; 10 µM unless noted -92% | SK-MEL-5 melanoma; 10 µM unless noted -98.6% | UACC-62 melanoma; 10 µM unless noted -94.1% | LOX IMVI melanoma; 10 µM unless noted -75.8% | SK-MEL-28 melanoma; 10 µM unless noted -80.5% | SK-MEL-2 melanoma; 10 µM unless noted -93.1% | EKVX NSCLC -91% | SN12C renal; 10 µM unless noted -92.1% | UO-31 renal; 10 µM unless noted -97.4% | TK-10 renal; 10 µM unless noted -94.9% | ACHN renal; 10 µM unless noted -100% | CAKI-1 renal; 10 µM unless noted -98.1% | A498 renal; 10 µM unless noted -86.2% | CCRF-CEM leukemia; 10 µM unless noted -73.8%

COc1ccc(-c2cc(C(=O)OCc3ccc(Br)cc3)nn2-c2ccc(S(C)(=O)=O)cc2)cc1OC
inactive: HCT-15 colon; 10 µM unless noted 73.3% | HT29 colon; 10 µM unless noted 87.3% | SNB-75 CNS; 10 µM unless noted 60.5% | SNB-19 CNS; 10 µM unless noted 84.6% | U251 CNS; 10 µM unless noted 86.1% | PC-3 prostate; 10 µM unless noted 72.1% | SK-MEL-5 melanoma; 10 µM unless noted 77.5% | UACC-62 melanoma; 10 µM unless noted 72.6% | LOX IMVI melanoma; 10 µM unless noted 75.3% | SK-MEL-28 melanoma; 10 µM unless noted 102% | SK-MEL-2 melanoma; 10 µM unless noted 95% | EKVX NSCLC 76.1% | SN12C renal; 10 µM unless noted 78.3% | UO-31 renal; 10 µM unless noted 42.4% | TK-10 renal; 10 µM unless noted 75.5% | ACHN renal; 10 µM unless noted 85.1% | CAKI-1 renal; 10 µM unless noted 83.5% | A498 renal; 10 µM unless noted 70.3% | CCRF-CEM leukemia; 10 µM unless noted 84.2% | MOLT-4 leukemia 64.5%

O=C(CSc1nnc(-c2ccc(-c3nc4ccccc4[nH]3)cc2)o1)Nc1ccc(Cl)cc1
inactive: HCT-15 colon; 10 µM unless noted 19.3% | HT29 colon; 10 µM unless noted 26.6% | SNB-75 CNS; 10 µM unless noted 62.4% | SK-MEL-5 melanoma; 10 µM unless noted 34.1% | UACC-62 melanoma; 10 µM unless noted 23.9% | SK-MEL-2 melanoma; 10 µM unless noted 70.6% | EKVX NSCLC 16.2% | SN12C renal; 10 µM unless noted 19.6% | UO-31 renal; 10 µM unless noted 57.8% | TK-10 renal; 10 µM unless noted 59.5% | CAKI-1 renal; 10 µM unless noted 17.1% | A498 renal; 10 µM unless noted 132% | CCRF-CEM leukemia; 10 µM unless noted 32.5%
active: SNB-19 CNS; 10 µM unless noted -37.3% | U251 CNS; 10 µM unless noted -75.4% | PC-3 prostate; 10 µM unless noted 7.32% | LOX IMVI melanoma; 10 µM unless noted -92.4% | SK-MEL-28 melanoma; 10 µM unless noted -85% | ACHN renal; 10 µM unless noted -86.8% | MOLT-4 leukemia 6.05%

NCCCCn1c(SCCc2c[nH]c3ccccc23)nnc1-c1ccc2ccccc2n1
inactive: SNB-19 CNS; 10 µM unless noted 18.6% | UO-31 renal; 10 µM unless noted 26.4% | A498 renal; 10 µM unless noted 98.5%
active: HCT-15 colon; 10 µM unless noted -1.2% | HT29 colon; 10 µM unless noted -45.3% | SNB-75 CNS; 10 µM unless noted 0.128% | U251 CNS; 10 µM unless noted -84.8% | PC-3 prostate; 10 µM unless noted 2.82% | SK-MEL-5 melanoma; 10 µM unless noted -99.4% | UACC-62 melanoma; 10 µM unless noted -88.5% | LOX IMVI melanoma; 10 µM unless noted -95.6% | SK-MEL-28 melanoma; 10 µM unless noted -97.4% | SK-MEL-2 melanoma; 10 µM unless noted -73.5% | EKVX NSCLC -0.327% | SN12C renal; 10 µM unless noted -14.8% | TK-10 renal; 10 µM unless noted -7.11% | ACHN renal; 10 µM unless noted -55.1% | CAKI-1 renal; 10 µM unless noted -9.25% | CCRF-CEM leukemia; 10 µM unless noted -23.3%

COc1cccc2nc(Nc3cccc(NC(=O)c4ccc(CN5CCN(C)CC5)c(C(F)(F)F)c4)c3)ccc12
active: HCT-15 colon; 10 µM unless noted -79.1% | HT29 colon; 10 µM unless noted -69.3% | SNB-75 CNS; 10 µM unless noted -97.5% | SNB-19 CNS; 10 µM unless noted -100% | U251 CNS; 10 µM unless noted -73.7% | PC-3 prostate; 10 µM unless noted -50.9% | SK-MEL-5 melanoma; 10 µM unless noted -100% | UACC-62 melanoma; 10 µM unless noted -99.1% | LOX IMVI melanoma; 10 µM unless noted -100% | SK-MEL-28 melanoma; 10 µM unless noted -100% | SK-MEL-2 melanoma; 10 µM unless noted -87.8% | EKVX NSCLC -96.2% | SN12C renal; 10 µM unless noted -90.5% | UO-31 renal; 10 µM unless noted -88.6% | TK-10 renal; 10 µM unless noted -93.1% | ACHN renal; 10 µM unless noted -100% | CAKI-1 renal; 10 µM unless noted -100% | A498 renal; 10 µM unless noted -94.9% | CCRF-CEM leukemia; 10 µM unless noted -44.4%

CC/C(=C(/c1ccc(O)cc1)c1ccc(OCCN(C)C(=O)COCCOCCNC(=O)c2ccc3c(c2)CN([C@@H]2CCC(=O)NC2=O)C3=O)cc1)c1ccccc1
active: CCRF-CEM leukemia; 1 µM 9.04%
inactive: HCT-15 colon; 1 µM 105% | HCT-15 colon; 10 µM 106% | HT29 colon; 1 µM 96.6% | HT29 colon; 10 µM 86% | SNB-75 CNS; 1 µM 54.5% | SNB-75 CNS; 10 µM 34.7% | SNB-19 CNS; 1 µM 85.5% | SNB-19 CNS; 10 µM 75.5% | U251 CNS; 1 µM 98.3% | U251 CNS; 10 µM 90.8% | PC-3 prostate; 1 µM 49.6% | PC-3 prostate; 10 µM 39.3% | SK-MEL-5 melanoma; 1 µM 95.2% | SK-MEL-5 melanoma; 10 µM 84.1% | UACC-62 melanoma; 1 µM 93.1% | UACC-62 melanoma; 10 µM 91.6% | LOX IMVI melanoma; 1 µM 98% | LOX IMVI melanoma; 10 µM 97.2% | SK-MEL-28 melanoma; 1 µM 101% | SK-MEL-28 melanoma; 10 µM 97.5% | SK-MEL-2 melanoma; 1 µM 101% | SK-MEL-2 melanoma; 10 µM 93.5% | SN12C renal; 1 µM 96% | SN12C renal; 10 µM 85% | UO-31 renal; 1 µM 87.2% | UO-31 renal; 10 µM 87.7% | TK-10 renal; 1 µM 99.1% | TK-10 renal; 10 µM 91.2% | ACHN renal; 1 µM 104% | ACHN renal; 10 µM 101% | CAKI-1 renal; 1 µM 99.3% | CAKI-1 renal; 10 µM 95.5% | A498 renal; 1 µM 114% | A498 renal; 10 µM 110% | CCRF-CEM leukemia; 10 µM 12.9%
